Hits are enriched below; roughly 11% of the tested compounds scored in any of these assays.
MCF10A rereplic – A quantitative high throughput screen for small molecules that induce DNA re-replication in MCF 10a normal breast cells. MCF 10A DNA re-replication, Hoechst nuclear intensity, 48 h. Potency, µM (series often up to 46.1 µM), for inactives: top-dose activity, positive = re-replication, usual class: activators. 2.9% of 350,000 active; also: potency is read from the fitted curve at half-maximal effect; % of control where 0% means no effect; nearly all actives have a fitted effect of over 50% in size
RORg inh – qHTS for inhibitors of ROR gamma transcriptional activity; Nuclear receptor ROR-gamma (Mus musculus), P51450; Drosophila S2 Gal4-RORgamma UAS-luciferase reporter, 20 h; Potency, µM (top dose mostly 53.6 µM), without a hit: top-dose activity change, negative = inhibition, most hits filed as inhibitors; 5.4% of 310,000 active; AID 2551, 2010; also: potency is read from the fitted curve at half-maximal effect; % is scaled to controls: 0 for no effect and ±100 for the full control effect; nearly all actives have a fitted effect of over 60% in size
Target sequence (P51450 whole entry, looked up, the tested form may be a part): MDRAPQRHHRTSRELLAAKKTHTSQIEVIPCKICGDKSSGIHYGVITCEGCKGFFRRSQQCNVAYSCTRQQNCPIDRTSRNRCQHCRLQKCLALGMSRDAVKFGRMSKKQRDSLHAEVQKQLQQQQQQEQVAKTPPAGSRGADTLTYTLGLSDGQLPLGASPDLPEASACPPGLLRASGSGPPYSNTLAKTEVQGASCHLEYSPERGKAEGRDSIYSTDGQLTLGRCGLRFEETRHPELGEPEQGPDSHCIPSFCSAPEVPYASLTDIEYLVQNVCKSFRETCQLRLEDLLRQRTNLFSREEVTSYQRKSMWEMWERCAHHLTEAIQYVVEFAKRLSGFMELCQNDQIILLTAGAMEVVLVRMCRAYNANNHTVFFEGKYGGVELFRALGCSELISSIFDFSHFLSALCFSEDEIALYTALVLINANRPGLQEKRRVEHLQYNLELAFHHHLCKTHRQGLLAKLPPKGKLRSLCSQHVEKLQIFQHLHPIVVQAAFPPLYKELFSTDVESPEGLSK
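Stably transfected Drosophila Schneider cells are the test system, with ROR gamma fused to Gal4 and luciferase under UAS control; luminescence is read after 20 hr of 700 uM copper sulfate induction at ambient temperature.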
SW480 rereplic – A quantitative high throughput screen for small molecules that induce DNA re-replication in SW480 colon adenocarcinoma cells; SW480 DNA re-replication, Hoechst DNA content imaging, 48 h; Potency, µM (highest dose often 46.1 µM), for the others: top-dose re-replication activation, usual class: activators; 1.8% of 340,000 active; AID 624297, 2012; also: potency is read from the fitted curve at half-maximal effect; % of control where 0% means no effect; nearly all actives have a fitted effect of over 55% in size
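Cells (250 per well) received 23 nL compound or DMSO by pin tool and were kept 48 hr at 37 C, 5% CO2. Nuclei were then stained with Hoechst for 40 min and scanned for DNA content.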
VP16 counter – VP16 counterscreen qHTS for inhibitors of ROR gamma transcriptional activity; Drosophila S2 Gal4-VP16 UAS-luciferase, luminescence, 20 h; Potency, µM (series often up to 53.6 µM), without a hit: at the highest dose activity, negative = inhibition, most hits filed as inhibitors; 3.5% of 310,000 active;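 also: Gal4-VP16 expression switched on by copper sulfate through the metallothionein promoter; potency is read from the fitted curve at half-maximal effect; % is scaled to controls: 0 for no effect and ±100 for the full control effect; nearly all actives have a fitted effect of over 50% in size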
IL1B secr inh – qHTS for Inhibitors of Inflammasome Signaling: IL-1-beta AlphaLISA Primary Screen | THP-1 LPS/ATP IL-1B secretion, AlphaLISA, 16 h; stronger effect = lower value | activity change, % at 57.5 µM | 4.7% of 360,000 active; in the data active = activity change below about -50%; inconclusive = mostly about -30% to -49%; also: % is scaled to controls: 0 for no effect and ±100 for the full control effect
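Secreted IL-1B measured by AlphaLISA bead assay after 16 h compound exposure of THP-1 cells; compounds (final up to 57.5 uM) added 1 h before LPS (250 ng/mL) and ATP (1.25 mM) stimulation; lower signal means less secretion.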
Numbers without * were called inactive; i = inactive; ? = inconclusive; nt = no result shown; [ ] = dose if it differs, or a comment. Unless noted, calls follow the shape of the dose curve; as a rule, active = well fitted curve in the direction sought with a large enough effect; inconclusive = small, poorly fitted or top-dose-only effect, or another doubt; inactive = no such curve, though single readings can be large; an effect the other way counts as inactive or inconclusive.

SMILES	MCF10A rereplic	RORg inh	SW480 rereplic	VP16 counter	IL1B secr inh
COc1cc(/C=N/NC(=O)c2cc(O)cc(O)c2)ccc1OC(=O)c1ccccc1	2%	-29%	-39%	-3%	i
COc1cc(NC(=O)C2CCCO2)c(OC)cc1Cl (configuration not stated)	1%	3%	-3%	4%	-26
O=C(NC(=S)NNC(=O)c1cccs1)c1ccccc1	11%	5.6µM*	-1%	16µM*	84
COC(CNC(=O)c1ccc(N2CCc3ccccc32)c([N+](=O)[O-])c1)OC	?	?	-3%	18µM*	-15
NC(=O)c1c(NC(=S)Nc2ccc(F)cc2)sc2c1CCCC2	-6%	10µM*	-9%	-87%	-9
O=C(Nc1ccc2oc(=O)ccc2c1)c1cc2ccccc2o1	0%	-3%	4%	2%	0
COc1ccccc1NC(=O)N1CCN(c2ccc3nnc(-c4ccc(F)cc4)n3n2)CC1	15%	-12%	-1%	?	-52*
C/C(=N\Nc1nc2ccccc2nc1C)c1ccccc1O	12%	0.22µM*	?	2µM*	32
NS(=O)(=O)c1ccc(CCNC(=O)C(=O)NCC2OCCN2S(=O)(=O)c2ccc(Cl)cc2)cc1 (configuration not stated)	14%	30%	14%	16µM*	54
Cc1cnc(CNC(=O)CC2C(=O)NCCN2Cc2cccc(F)c2F)cn1 (configuration not stated)	-1%	-16%	0%	-3%	35
CC(=O)c1cccc(NS(=O)(=O)c2ccc3c(c2)N(C(C)=O)CCO3)c1	?	?	22%	-2%	31
CCN(C(=O)COC(=O)c1cc(-c2ccc(C)o2)nc2ccccc12)C1CCS(=O)(=O)C1 (configuration not stated)	-3%	?	6%	-2%	?
COc1ccc(C(CNS(=O)(=O)c2ccc(NC(C)=O)c(OC)c2)N2CCCCC2)cc1 (configuration not stated)	-1%	nt	2%	nt	3
Cc1ccc(-c2noc(CCC(=O)NCC3CCCO3)n2)cc1 (configuration not stated)	0%	-3%	12%	-6%	0
COc1ccc(/C=C/C2=CC(C)(C)NC(=S)N2)cc1	3%	1.3µM*	9%	2.5µM*	-10
O=C1c2ccccc2C(=O)N1CCCCN(C(=O)c1ccc(Cl)s1)c1ccc(Cl)cc1	-1%	8.9µM*	-2%	5µM*	-22
C/C(CCc1ccc2c(c1)OCO2)=N\NC(=S)NC(C)C	-13%	2.2µM*	-1%	4.5µM*	-10
C[C@@H]1CN([C@H](C)CO)C(=O)CCCn2cc(nn2)CO[C@H]1CN(C)S(=O)(=O)c1ccccc1F	nt	nt	nt	nt	-13
Cc1ccc(NC(=O)Cn2c(O)c(N=NC(N)=S)c3ccccc32)cc1	?	?	?	?	6
CCCCC[C@H](O)/C=C/C=C\C=C\C=C\[C@@H](O)[C@@H](O)CCCC(=O)O	nt	-4%	nt	1%	nt
COc1ccc(C2NN=C(c3ccc(C)cc3)S2)cc1OC (configuration not stated)	?	2µM*	5%	?	9
CC(=O)Nc1ccc(-c2cn3cc(C)ccc3n2)cc1	2%	7.1µM*	2%	?	-19
CCOc1ccc(C2c3[nH]c4ccccc4c3CCN2CCCn2cccn2)cc1 (configuration not stated)	12%	43%	-84%	24%	-2
CC(/C=C/c1cccc([N+](=O)[O-])c1)=N/NC(=O)c1cccnc1	16%	3.2µM*	7%	5µM*	-14
CCOc1ccc(NC2=C(OC)C(=O)c3ccccc3C2=O)cc1	13%	-3%	10%	-25%	-83*
SMILES	MCF10A rereplic	RORg inh	SW480 rereplic	VP16 counter	IL1B secr inh
CCOC(=O)C1CCCN(C(=O)c2ccc(SC(F)(F)F)cc2)CC1 (configuration not stated)	nt	nt	nt	nt	40
COC(=O)/C(=C1/Oc2ccc(C(C)(C)C)cc2S1)C(F)(F)F	-2%	14%	-7%	-15%	0
CN(C)c1ccc(NC(=O)CSc2nc3ccccc3c(=O)n2C2CCCCC2)cc1	?	-15%	1%	-3%	-51*
CCCCNC(=O)C1(C)CCN1C(=O)c1cccc2c1OCCO2 (configuration not stated)	nt	nt	nt	nt	12
Cc1ccc(-c2nc3ncccc3o2)cc1NC(=O)c1ccc([N+](=O)[O-])o1	2.3µM*	-35%	2.1µM*	-25%	-97*
O=C(NNc1ccccc1)Nc1cc(Cl)ccc1Cl	?	nt	?	nt	-97*
CC(CCc1ccccc1)NC(=O)C1CCCN(C(=O)c2cc3sccc3n2C)C1 (configuration not stated)	5%	?	6%	14%	-12
O=C(N/N=C/c1ccccn1)c1cc(-c2cccc3ccccc23)n[nH]1	?	-37%	27%	13%	0
COc1ccc(CNc2ncnc3ccc(-c4ccccc4CN(C)C)cc23)c(OC)c1	nt	-10%	nt	-11%	nt
CCOC(=O)C(Cc1ccc(O)cc1)Nc1nc2ccccc2o1 (configuration not stated)	3%	nt	-4%	nt	-54*
CC1=CC(C)(C)NC(=S)N1c1ccc(C)c(C)c1	3%	0.56µM*	-21%	4.5µM*	-1
FB(F)F	nt	3%	nt	16%	nt
CC(C)Oc1ccc(C(=O)Nc2nnc(C3=COCCO3)o2)cc1	1%	nt	?	nt	4
Cc1ccc(C(=O)NCC(=O)N2CCN(c3ccccc3O)CC2)s1	nt	nt	nt	nt	-17
CC1CCC(NC(=O)COc2ccc(C(=O)c3ccccc3)cc2)CC1 (configuration not stated)	8%	?	3%	?	-65*
COc1ccccc1N1C(=O)Cc2ccccc2C1=O	-1%	-9%	-8%	8%	20
COc1ccc(C(=O)CN2C(=O)NC3(CCc4ccccc43)C2=O)cc1 (configuration not stated)	0%	32%	?	0%	5
O=C(Nc1ccccc1)N1CC2(CCN(C(=O)c3cccc(F)c3)CC2)C1	nt	-23%	nt	-1%	nt
COc1ccc(-c2csc(NC3OC(=O)c4c3ccc(OC)c4OC)n2)cc1OC (configuration not stated)	?	3.5µM*	18%	7.9µM*	nt
CCN1C(=O)c2cccc3c(S(=O)(=O)Nc4nc(C)cs4)ccc1c23	15µM*	?	-1%	-8%	-7

Screening data deposited in PubChem BioAssay by National Center for Advancing Translational Sciences (NCATS).
